From the supplement of paper PMC11482750
± gives the standard deviation of the averaged measurements.

Compound: CCOC(C)=O [ethyl acetate]
Test: control-subtracted net OSN firing rate; higher = stronger neuronal activation
Conditions: odorant dilution (vol/vol): 1/100
Description: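 Single sensillum recordings from olfactory sensory neurons. The neurons sit in the maxillary palp or antennal sensilla of D. melanogaster (wild type, mutants, or at1 empty-neuron lines expressing Or42a homologs or the A181D S307P mutant) and of four Scaptomyza species. Each odorant was given as a 1 s pulse from 20 µl loaded on filter paper at 1:100 vol/vol, diluted in mineral oil (γ-hexalactone in DMSO). Spikes were counted in a 0.5 s window starting 0.2 s after onset, background was subtracted, the count was doubled, and the mean solvent-control response was subtracted.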

| Target | control-subtracted net OSN firing rate [spikes/s] |
| --- | --- |
| S. hsui pb1b-like | -16.7 ± 9.4 |
| S. pallida pb1a-like | 80.3 ± 20 |
| S. hsui pb2a-like | 8 ± 5.1 |
| S. flava pb1b-like | -6.33 ± 12 |
| S. hsui pb3a-like | -4.33 ± 11 |
| S. hsui pb3b-like | -2.33 ± 2.3 |
| S. flava pb1a-like | 61.7 ± 23 |
| S. pallida pb2a-like | 7.33 ± 11 |
| Canton-S (D. melanogaster) pb1b | -7.33 ± 9.6 |
| S. hsui pb2b-like | 53 ± 37 |
| S. hsui pb1a-like | 98.3 ± 21 |
| S. flava pb3a-like | 6.67 ± 11 |
| Canton-S (D. melanogaster) pb2b | 4 ± 6.4 |
| S. pallida pb1b-like | -12.7 ± 9.3 |
| Canton-S (D. melanogaster) pb2a | 4.57 ± 6.5 |
| S. pallida pb2b-like | 9.33 ± 10 |
| S. pallida pb3b-like | 28.7 ± 25 |
| Canton-S (D. melanogaster) pb3a | 1.33 ± 8.4 |
| S. flava pb2b-like | 0.333 ± 7.3 |
| Canton-S (D. melanogaster) pb1a | 89.1 ± 27 |
| Canton-S (D. melanogaster) pb3b | 0.333 ± 9.4 |
| S. pallida pb3a-like | 8.67 ± 14 |
| S. flava pb2a-like | -1.67 ± 5.7 |
| S. flava pb3b-like | 0.333 ± 9.7 |
